Results filed as inconclusive are left out. Calls of active or inactive are those of the source. Calls follow the shape of the dose curve; as a rule, active = well fitted curve in the direction sought with a large enough effect; inconclusive = small, poorly fitted or top-dose-only effect, or effect the other way, or another doubt; inactive = no such curve, though single readings can be large or run the other way.
These compounds were tested against Pyruvate kinase PKLR (Homo sapiens) (UniProt P30613) (assay: Secondary LDH Assay for Activators of Human Liver Pyruvate Kinase: for Probe SAR). Conditions: purified hPK-L, LDH-coupled NADH fluorescence kinetic; series mostly up to 58.2 µM.
Summary of the method: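 Kinetic LDH-coupled read-out: NADH fluorescence loss followed every 30 s for 3–6 min gave initial rates. Reaction: 10 nM human liver PK, 0.1 mM PEP, 4 mM ADP, 0.2 mM NADH, 50 mM Tris-Cl pH 8.0; activation normalised to fructose-bis-phosphate.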

Sequence of Pyruvate kinase PKLR (Homo sapiens) (P30613 whole entry, looked up): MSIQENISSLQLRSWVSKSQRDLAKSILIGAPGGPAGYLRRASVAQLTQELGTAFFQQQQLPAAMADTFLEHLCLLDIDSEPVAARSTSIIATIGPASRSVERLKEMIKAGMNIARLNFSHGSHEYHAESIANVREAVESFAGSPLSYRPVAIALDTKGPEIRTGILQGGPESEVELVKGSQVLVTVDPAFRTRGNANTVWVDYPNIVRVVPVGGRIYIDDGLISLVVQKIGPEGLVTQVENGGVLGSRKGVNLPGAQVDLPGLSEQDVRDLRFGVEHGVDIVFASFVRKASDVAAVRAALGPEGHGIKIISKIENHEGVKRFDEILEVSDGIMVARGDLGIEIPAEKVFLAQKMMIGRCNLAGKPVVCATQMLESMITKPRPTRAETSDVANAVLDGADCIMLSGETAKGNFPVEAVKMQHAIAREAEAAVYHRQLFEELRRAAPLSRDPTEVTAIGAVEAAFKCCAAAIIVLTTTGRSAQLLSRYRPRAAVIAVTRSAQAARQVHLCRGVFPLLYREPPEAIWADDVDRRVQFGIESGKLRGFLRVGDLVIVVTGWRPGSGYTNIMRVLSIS

| SMILES | outcome |
| --- | --- |
| O=C1CCc2cc(S(=O)(=O)Nc3ccc4ncccc4c3)ccc2N1 | inactive |
| O=C1c2ccccc2C(=O)N1c1cccnc1 | inactive |
| Cc1ccccc1NS(=O)(=O)c1ccc2c(c1)CCC(=O)N2 | inactive |
| O=C1c2ccccc2C(=O)N1c1cccc2cccnc12 | inactive |
| Cc1ccc(NS(=O)(=O)c2cc3c(cc2Cl)NC(=O)C3)cc1C | inactive |
| Cc1ccc(NS(=O)(=O)c2ccc3[nH]c(=O)[nH]c3c2)cc1C | inactive |
| COc1ccccc1N1C(=O)c2ccccc2C1=O | inactive |
| Cc1ccc(Cl)cc1NS(=O)(=O)c1cc2c(cc1Cl)CCC(=O)N2 | inactive |
| O=C1CCc2cc(S(=O)(=O)Nc3cccc(F)c3)ccc2N1 | inactive |
| Cc1ccc(NS(=O)(=O)c2ccc3c(c2)CCO3)cc1C | inactive |
| Cc1cccc(OC2=NS(=O)(=O)c3ccccc32)c1 | inactive |
| Nc1cccc(S(=O)(=O)N2CCCN(S(=O)(=O)c3ccc4c(c3)OCCO4)CC2)c1 | inactive |
| Cc1ccc(-c2nc3ccc(Cl)cn3c2Nc2ccccc2)o1 | inactive |
| Cc1ccc(C)c(OC2=NS(=O)(=O)c3ccccc32)c1 | inactive |
| O=C1CCc2cc(S(=O)(=O)Nc3ccccn3)ccc2N1 | inactive |
| O=C1c2ccccc2C(=O)N1c1cncc2ccccc12 | inactive |
| O=C1CCc2cc(S(=O)(=O)Nc3cc(F)cc(Cl)c3)c(F)cc2N1 | inactive |
| CCCCN1C(=O)c2ccccc2C1=O | inactive |
| Cc1cc2c(s1)c1cnn(Cc3ccccc3F)c(=O)c1n2C | inactive |
| Cc1ccc(NS(=O)(=O)c2cc3c(cc2N(C)C)NC(=O)CC3)cc1C | inactive |
| Cc1ccc(NS(=O)(=O)c2ccc3c(c2)CCC(=O)N3)cc1 | inactive |
| O=C1CCc2cc(S(=O)(=O)Nc3ccc(Cl)c(Cl)c3)c(F)cc2N1 | inactive |
| O=C1c2ccccc2C(=O)N1c1ncccc1O | inactive |
| CC(=O)N1CCc2cc(S(=O)(=O)Nc3ccc(C)c(C)c3)ccc21 | inactive |
